Shown is part of a subset that was picked to be rich in hits.
mHTT CaM bind – mHTT-calmodulin interaction abrogation. AlphaScreen His-mHTT/GST-CaM binding, luminescence. inhibition, % at 15 µM. 190,000 compounds, 3.6% hits. AID 1671202;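 also: 0% = both proteins with DMSO and 100% = one protein alone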
Pf apPOL inh – Pf-apPOL DNA polymerase inhibition | 210,000 compounds, 0.25% hits | inhibition, % at 10 µM | AID 1794808 | Recombinant Pf-apPOL, molecular beacon fluorescence, 1.5 h
Numbers without * were called inactive; · = no result shown; ! = not active in a repeat. Rule as the data show it: active = inhibition above about 50%; inactive = the rest.

SMILES	mHTT CaM bind	Pf apPOL inh
O=C(/C=C/c1ccc(-c2ccc(F)cc2)o1)c1cccs1	91*	-1
CCOc1ccccc1C1C(C#N)=C(N)Oc2cc(N(C)C)ccc21 (stereo unspecified)	61*	-5
CC1CCC2(CC1)SCC(=O)N2c1ccc(Br)cc1 (stereo unspecified)	2	13
COCCCNC(=O)N1CCC2(CC1)Nc1cc(F)ccc1-n1cccc12	62*	6
Cc1nc2c(SCC(=O)Nc3ccc4c(c3)OCO4)nnc(-c3ccccc3)c2s1	30	11
Cc1noc(C)c1S(=O)(=O)N1CCCCC1c1nncn1C (stereo unspecified)	-2	2
COCCN=C1Nc2ccccc2NC12CCCN(C(=O)c1ccc(C)c(F)c1)C2 (stereo unspecified)	48	-3
COc1nn(C)cc1C(=O)Nc1nnc(-c2csc(C)n2)o1	58*	0
CCN(Cc1ccccc1)Cc1ccccc1[N+](=O)[O-]	-22	-8
CCn1c(C2CCN(S(=O)(=O)c3cccc(C(F)(F)F)c3)C2)nc2cccnc21 (stereo unspecified)	7	1
CC1CCCCN1CCCNC(=O)CN1N=C(c2ccc(Cl)cc2)CCC1=O (stereo unspecified)	6	-12
CCOc1ccc(-n2sc3c(c2=S)-c2ccc(OC)cc2NC3(C)C)cc1	94*	·
CC1=NN(c2nc(-c3ccc(C#N)cc3)cs2)C(=O)C1	16	-6
COc1cccc(C=C2Oc3cc(OCC(C)=O)ccc3C2=O)c1	6	0
O=C(c1n[nH]c2ccccc12)N1CCCC1c1nc(-c2ccc(F)cc2F)no1 (stereo unspecified)	-4	0
Cc1cc(N2CCN(C(=O)c3ccc(F)cc3F)CC2)c(F)cc1[N+](=O)[O-]	19	-10
COc1ccc(NC2=CC(=NS(=O)(=O)c3cc(C)ccc3C)c3ccccc3C2=O)cc1	47	7
C/C(NCc1ccccc1)=C(/C#N)C(=O)NCc1ccccc1	-7	2
O=C(NCCc1c[nH]c2ccc(OCc3ccccc3)cc12)c1ccc(Cl)cc1	73*	-2
O=C(Nc1cccn2c(C3CCC3)nnc12)c1ccccn1	61*	-8
O=C(CSc1nnc(COc2ccccc2)n1-c1ccccc1)NC1CCCCC1	6	-9
COc1ccc(C2=N/C(=C\c3cccnc3)C(=O)O2)cc1Br	1	-1
COc1ccc(-n2c(C)cc(/C=C/[N+](=O)[O-])c2C)cc1Cl	75*	-2
COc1ccccc1NC(=O)N1CCC2(CC1)Nc1ccccc1-n1cccc12	35	-6
CCN(CC)c1ccc(/C=C2/C(=O)N(c3ccccc3)N=C2C)cc1	65*	-4
SMILES	mHTT CaM bind	Pf apPOL inh
COc1ccc(N=Cc2ccc(Cl)cc2)cc1Cl	19	-3
CCC(=O)Nc1ccc(Br)c2cccnc12	-5	1
COc1cccc(OC)c1C(=O)Nc1ccc(Cl)cc1C	-2	-5
COc1cccc(NC(=O)C2CCN(S(=O)(=O)c3ccc(Br)s3)CC2)c1	-12	3
O=[N+]([O-])c1cc(S(=O)(=O)N2CCC3(CC2)OCCO3)ccc1F	49	27
CC(=O)NC(c1ccc(C)cc1)c1cc([N+](=O)[O-])c2cccnc2c1O (stereo unspecified)	100*	-7
COc1cc(O)c(C(CCN2CCN(c3ccccc3)CC2)c2ccc(N(C)C)cc2)c(OC)c1 (stereo unspecified)	97*	-2
COc1cccc(Nc2nc(-c3ccccc3)cs2)c1	62*	1
Cc1cccc(N2CC(C(=O)NCc3ccccn3)CC2=O)c1 (stereo unspecified)	61*	-14
O=C(Oc1ccc(Cl)cc1Cl)c1ccc(-c2ccc(Cl)cc2)s1	·	-6
CC(C)c1nn(-c2ccc(Cl)c(Cl)c2)c(C(C)C)c1C(=O)N1CCOCC1	67*	-2
O=C(Nc1cc2cccc([N+](=O)[O-])c2oc1=O)c1ccc(Cl)cc1Cl	3	-3
N=c1c(C(=O)NCc2ccco2)cc2c(=O)n3ccccc3nc2n1Cc1cccnc1	14	-3
CCc1ccc(NC(=O)C2CCc3sc(C(=O)N(C)C)cc3C2)cc1 (stereo unspecified)	7	-2
Cc1cc(F)ccc1NC(=O)Cc1nc(-c2ccccn2)n[nH]1	99*	-12
CCc1c(C)sc(NC(=O)c2ccc(Br)cc2)c1C(N)=O	-1	0
NC(=O)CNC(=O)c1csc(Nc2ncccn2)n1	-7	-1
CC1C(=O)N2CCCc3cc(S(=O)(=O)NC(c4ccccc4)c4ccccc4)cc1c32 (stereo unspecified)	-2	-3
CSc1nnc2c(n1)OC(/C=C/c1ccco1)Nc1ccccc1-2 (stereo unspecified)	46	0
O=C(Nc1nnc(-c2ccco2)o1)c1c[nH]c2ccccc12	72*	-28
O=[N+]([O-])c1ccc(N2CCOCC2)nc1	-5	-2
CCCN1C(=O)Cc2cc(C(=O)N3CCN(c4ccc(F)cc4)CC3)ccc21	51*	-5
O=C(c1nn2c(c1Cl)NC(c1cccs1)CC2C(F)(F)F)N1CCc2ccccc2C1 (stereo unspecified)	100*	-6
COc1ccc2c(c1)C(C)(C)C1(C=Cc3cc([N+](=O)[O-])ccc3O1)N2C (stereo unspecified)	70*	-2
CCOc1cc(/C=C2/C(=O)ON=C2C)ccc1OCc1ccccc1F	44	-1
SMILES	mHTT CaM bind	Pf apPOL inh
O=C(C1CCCC1)N1CCCC(c2ccnc(Nc3cccc(F)c3)n2)C1 (stereo unspecified)	13	-7
CC(=O)n1cc(/C=c2\sc3nc4cc(C)c(C)cc4n3c2=O)c(-c2ccccc2)n1	-6	-8
Cc1nn(C)c2c(=O)n(C(C)C(=O)NCc3cccc(Cl)c3)ccc12 (stereo unspecified)	-8	-2
CC(C)NC(=O)N1CCCN(Cc2ccsc2)CC1	-1	-1
CCCc1[nH]nc(-c2ccccc2)c1NC(=O)C1CC1	13	-6
Cc1ccccc1NC(=O)c1ccc(-c2ccsc2)nc1	2	59*
CC(C)(C)C1CCc2c(sc3c2C(=O)NC(c2ccccc2)N3)C1 (stereo unspecified)	0	-11
Cc1nc(Nc2ccc3c(c2)OCCO3)nc(Nc2ccc3c(c2)OCCO3)c1[N+](=O)[O-]	24	·
CS(=O)(=O)Oc1ccc2c(c1)OC(=Cc1cccnc1)C2=O	7	-4
CN(C)S(=O)(=O)c1ccc(C(=O)Nc2c3c(nn2-c2ccc(F)cc2)CS(=O)C3)cc1 (stereo unspecified)	7	-27
NC(=S)NN=Cc1ccc([N+](=O)[O-])s1	·	0
CCN(CCNC(=O)c1c[nH]n2c(=O)c(Cc3ccccc3F)c(C)nc12)c1ccccc1	79*	-23
O=C1N=C(N2CCCC2)S/C1=C/C=C/c1ccccc1	76*	-2
COc1ccccc1C(=O)N1CCCN(c2cc(-c3ccccc3)[nH]n2)CC1	57*	-2
CN(C)c1ccc(C(O)c2nc3ccccc3n2Cc2ccccc2)cc1 (stereo unspecified)	50*	-7
O=[N+]([O-])c1ccc(N2CCN(S(=O)(=O)N3CCCC3)CC2)c(Cl)c1	2	-4

Screening data as filed in PubChem.
